Reference: the supplement of paper PMC10681739

Experiments:
ETS1 [1] = biological target: T1, ETS1 (UniProt P14921); assay: ETS1 binding intensity (PBM fluorescence), ETS1 alone (arbitrary fluorescence units); higher = stronger binding; details: ETS1 concentration 1 nM; RUNX1 concentration 0 nM
T1 sequence: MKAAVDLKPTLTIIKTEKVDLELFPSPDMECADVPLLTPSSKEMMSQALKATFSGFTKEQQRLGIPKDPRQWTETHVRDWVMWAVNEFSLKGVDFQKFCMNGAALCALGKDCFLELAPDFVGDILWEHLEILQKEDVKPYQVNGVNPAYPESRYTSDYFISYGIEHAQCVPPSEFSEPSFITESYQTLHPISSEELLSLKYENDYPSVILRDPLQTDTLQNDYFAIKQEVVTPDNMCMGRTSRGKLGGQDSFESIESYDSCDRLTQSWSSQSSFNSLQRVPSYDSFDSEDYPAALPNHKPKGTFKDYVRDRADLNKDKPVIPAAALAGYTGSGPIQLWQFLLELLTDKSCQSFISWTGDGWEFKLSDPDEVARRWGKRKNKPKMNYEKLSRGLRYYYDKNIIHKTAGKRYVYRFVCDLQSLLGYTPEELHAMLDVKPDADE

RUNX1 [2] = biological target: RUNX1 (UniProt Q01196); assay: RUNX1 binding intensity (PBM fluorescence), RUNX1 alone (arbitrary fluorescence units); higher = stronger binding; details: RUNX1 concentration 2 nM; ETS1 concentration 0 nM
Procedure: (§1)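 Cooperative gcPBM on 36-bp genomic probes with neighbouring ETS1 and RUNX1 sites. Recombinant human RUNX1 (2 nM) was incubated alone or with ETS1 (25 nM) and detected with anti-RUNX1 antibody plus Alexa488 secondary. Values are medians over 4 replicate spots; the RUNX1+ETS1 data were normalised to the RUNX1-only data. The probes sit in constant array flanks that are not printed.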

ETS1 [3] = biological target: T1, ETS1; assay: ETS1 binding intensity (PBM fluorescence) in presence of RUNX1, normalised to ETS1-only experiment (arbitrary fluorescence units); higher = stronger binding; details: ETS1 concentration 1 nM; RUNX1 concentration 25 nM
RUNX1 [4] = biological target: RUNX1 (UniProt Q01196); assay: RUNX1 binding intensity (PBM fluorescence) in presence of ETS1, normalised to RUNX1-only experiment (arbitrary fluorescence units); higher = stronger binding; details: RUNX1 concentration 2 nM; ETS1 concentration 25 nM
Procedure: as §1
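For RUNX1 binding intensity (PBM fluorescence) in presence of ETS1, normalised to RUNX1-only experiment in this document: Full-length recombinant human ETS1 or RUNX1 bound to double-stranded 36-bp genomic probes on microarrays, detected by protein-specific primary antibody and Alexa488 secondary, spot fluorescence as median of four replicate spots.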
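For RUNX1 binding intensity (PBM fluorescence), RUNX1 alone in this document: Full-length recombinant human RUNX1 bound to double-stranded 36-bp genomic probes on a high-density microarray, scored as Alexa488 fluorescence per spot via anti-RUNX1 antibody, median of four replicate spots.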

RUNX1, sequence (Q01196 whole entry): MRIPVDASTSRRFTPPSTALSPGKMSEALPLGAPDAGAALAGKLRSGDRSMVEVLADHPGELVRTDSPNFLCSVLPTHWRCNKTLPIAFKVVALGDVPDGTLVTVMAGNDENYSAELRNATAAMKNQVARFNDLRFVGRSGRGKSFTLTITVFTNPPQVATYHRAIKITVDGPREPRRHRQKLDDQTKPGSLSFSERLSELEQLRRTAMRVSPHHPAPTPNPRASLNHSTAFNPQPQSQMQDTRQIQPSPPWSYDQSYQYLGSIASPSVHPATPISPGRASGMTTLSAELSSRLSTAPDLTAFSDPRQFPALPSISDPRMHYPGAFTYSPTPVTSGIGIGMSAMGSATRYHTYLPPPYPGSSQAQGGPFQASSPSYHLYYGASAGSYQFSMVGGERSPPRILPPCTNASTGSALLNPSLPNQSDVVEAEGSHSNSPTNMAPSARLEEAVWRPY

Q: With GCCTGAAGGACTTCCGGGAACCGCAAAGCACGGTGT as the sequence, how does the ETS1 binding intensity (ETS1 [1]) read?
A: 1620

Q: What about the RUNX1 binding intensity (RUNX1 [2]) of the same sequence?
A: 1500

Q: And the ETS1 binding intensity (ETS1 [3])?
A: 3510

Q: And the RUNX1 binding intensity (RUNX1 [4])?
A: 3430

Q: Which results are given for GGAGGGGCTGGCCGGAAGTGAACCGCAGAGCACGCT?
A: ETS1 binding intensity (ETS1 [1]): 11600; RUNX1 binding intensity (RUNX1 [2]): 1070; ETS1 binding intensity (ETS1 [3]): 33500; RUNX1 binding intensity (RUNX1 [4]): 2980

Q: For TCTTGTTTCTTCCGTTACCGGAGCGCGGTCACGTGA, which ETS1 binding intensity (ETS1 [1]) is on record?
A: 455

Q: What about the RUNX1 binding intensity (RUNX1 [2]) of the same sequence?
A: 979

Q: And the ETS1 binding intensity (ETS1 [3])?
A: 438

Q: And the RUNX1 binding intensity (RUNX1 [4])?
A: 1570

Q: Which results are given for CTCCCACATCCGAAGCGGCGCAACCCACAACAGCCT?
A: ETS1 binding intensity (ETS1 [1]): 445; RUNX1 binding intensity (RUNX1 [2]): 1120; ETS1 binding intensity (ETS1 [3]): 344; RUNX1 binding intensity (RUNX1 [4]): 1620

Q: What does the source list for ACGTGATGGCAGTCTTCCTGCCCACAAGTTCTGGTC?
A: ETS1 binding intensity (ETS1 [1]): 422; RUNX1 binding intensity (RUNX1 [2]): 1250; ETS1 binding intensity (ETS1 [3]): 486; RUNX1 binding intensity (RUNX1 [4]): 1440

Q: How did the ETS1 binding intensity (ETS1 [1]) turn out when GACTGGACAACTTCCTGGTGGAAAACCGCGACTCTT was run?
A: 637

Q: What about the RUNX1 binding intensity (RUNX1 [2]) of the same sequence?
A: 1050

Q: What about the ETS1 binding intensity (ETS1 [3]) of the same sequence?
A: 2930

Q: And the RUNX1 binding intensity (RUNX1 [4])?
A: 2340

Q: Which ETS1 binding intensity (ETS1 [1]) does the source give for TGTCCACCTCTACGGAAGTGCGCCGCAGTCCGCCAG here?
A: 1620

Q: What about the RUNX1 binding intensity (RUNX1 [2]) of the same sequence?
A: 792

Q: What about the ETS1 binding intensity (ETS1 [3]) of the same sequence?
A: 2370

Q: And the RUNX1 binding intensity (RUNX1 [4])?
A: 908

Q: What does the source list for TGGTTAGGGAGAGGGGGATGTGGTTAGGGTGAGGGA?
A: ETS1 binding intensity (ETS1 [1]): 530; RUNX1 binding intensity (RUNX1 [2]): 1110; ETS1 binding intensity (ETS1 [3]): 3960; RUNX1 binding intensity (RUNX1 [4]): 1140

Q: What does the source list for GGGGCTGTGCTTCCGGCTGTTTGTGCGGTTTTGTGC?
A: ETS1 binding intensity (ETS1 [1]): 1650; RUNX1 binding intensity (RUNX1 [2]): 1520; ETS1 binding intensity (ETS1 [3]): 6750; RUNX1 binding intensity (RUNX1 [4]): 4340

Q: What does the source list for GGTCCCCCCGGTTCCGGCGCGGTTGAGGCCTTCGGT?
A: ETS1 binding intensity (ETS1 [1]): 683; RUNX1 binding intensity (RUNX1 [2]): 758; ETS1 binding intensity (ETS1 [3]): 676; RUNX1 binding intensity (RUNX1 [4]): 1170

Q: What does the source list for AACAACAGGATGCTCTCTAGTCTAACAGTGGTAACA?
A: ETS1 binding intensity (ETS1 [1]): 847; RUNX1 binding intensity (RUNX1 [2]): 866; ETS1 binding intensity (ETS1 [3]): 820; RUNX1 binding intensity (RUNX1 [4]): 1020

Q: With TTGGAGGCGGAAACAGGCACCGAAAGCGGTGGAAGT as the sequence, how does the ETS1 binding intensity (ETS1 [1]) read?
A: 2150

Q: What about the RUNX1 binding intensity (RUNX1 [2]) of the same sequence?
A: 717

Q: And the ETS1 binding intensity (ETS1 [3])?
A: 2120

Q: What about the RUNX1 binding intensity (RUNX1 [4]) of the same sequence?
A: 854

Q: What does the source list for GGCCAGGCAGGAAGTCCCGCGCCACAAGCGGCCGTC?
A: ETS1 binding intensity (ETS1 [1]): 3050; RUNX1 binding intensity (RUNX1 [2]): 758; ETS1 binding intensity (ETS1 [3]): 3300; RUNX1 binding intensity (RUNX1 [4]): 1230

Q: Which ETS1 binding intensity (ETS1 [1]) does the source give for TCCTCCGTTTCCGTAGTTCCGAGTTGCGGTTTCTCC here?
A: 487

Q: And the RUNX1 binding intensity (RUNX1 [2])?
A: 12000

Q: And the ETS1 binding intensity (ETS1 [3])?
A: 3790

Q: What about the RUNX1 binding intensity (RUNX1 [4]) of the same sequence?
A: 15200
